Inconclusive results are not listed. The source made the active and inactive calls. Rule for the calls, unless noted: active = hit-call score of the fitted dose curve at least 0.9, where 1 is the maximum; inactive = score below 0.9.
Legend:
[1] = target: Paired box protein Pax-6 (Homo sapiens) (UniProt P26367); assay: ATG_Pax6_CIS: Attagene CIS-FACTORIAL HepG2 Assay for human Paired Box 6 (PAX6) (AID 2282956); conditions: HepG2 CIS-FACTORIAL PAX6 reporter transcription, RNA readout; actives raise or lower the signal
Paired box protein Pax-6 (Homo sapiens), sequence (P26367 whole entry, looked up): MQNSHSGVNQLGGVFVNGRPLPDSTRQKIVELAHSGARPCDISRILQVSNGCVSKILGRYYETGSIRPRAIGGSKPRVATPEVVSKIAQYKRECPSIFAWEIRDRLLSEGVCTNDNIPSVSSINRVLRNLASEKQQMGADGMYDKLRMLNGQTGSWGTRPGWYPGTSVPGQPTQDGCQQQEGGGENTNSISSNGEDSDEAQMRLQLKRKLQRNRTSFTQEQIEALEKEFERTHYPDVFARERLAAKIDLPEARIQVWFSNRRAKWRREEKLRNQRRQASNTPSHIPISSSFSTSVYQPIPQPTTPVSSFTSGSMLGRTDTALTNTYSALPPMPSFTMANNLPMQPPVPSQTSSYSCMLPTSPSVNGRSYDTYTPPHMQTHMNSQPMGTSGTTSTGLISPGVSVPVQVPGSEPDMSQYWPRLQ
In short: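 After twenty-four hours of chemical exposure, transfected HepG2 cells are harvested for RNA. Cis-promoter reporter transcripts are amplified, fluorescently labelled and sized by capillary electrophoresis, with gain and loss of signal scored against DMSO.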

[2] = ATG_PXRE_CIS: Attagene CIS-FACTORIAL HepG2 Assay for human Pregnane X Receptor Element (PXRE) (AID 2282957); conditions: HepG2 Attagene CIS-FACTORIAL PXRE reporter, mRNA; actives raise or lower the signal
In short: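 Multiplexed cis-reporter assay in transiently transfected human HepG2 cells; 24 h chemical exposure. Reporter transcripts quantified by RT-PCR with fluorescent labeling and capillary electrophoresis.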

[3] = ATG_PPRE_CIS: Attagene CIS-FACTORIAL HepG2 Assay for human Peroxisome Proliferator-activated Response Element (PPRE) (AID 2282958); conditions: HepG2 PPRE cis-element reporter, Attagene transcription factor profiling; actives raise or lower the signal
In short: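 Transcript-level reporter induction in transfected HepG2 cells after 24 h chemical exposure, quantified by fluorescence from RT-PCR products separated by capillary electrophoresis.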

[4] = ATG_Sox_CIS: Attagene CIS-FACTORIAL HepG2 Assay for human SRY-box transcription factor (SOX) (AID 2282960); conditions: HepG2 Attagene cis-factorial SOX reporter, mRNA; actives raise or lower the signal
In short: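 Cells were transfected with reporter constructs under cis-regulatory promoters, then exposed to chemicals for 24 h. Reporter transcripts were quantified by fluorescence after RT-PCR and capillary electrophoresis; activity was fitted in both directions against DMSO.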

[5] = target: Transcription factor Sp1 (Homo sapiens) (UniProt P08047); assay: ATG_Sp1_CIS: Attagene CIS-FACTORIAL HepG2 Assay for human Specificity Protein 1 (Sp1) (AID 2282961); conditions: HepG2 Sp1 cis-reporter transcription, actives raise or lower the signal
Transcription factor Sp1 (Homo sapiens), sequence (P08047 whole entry, looked up): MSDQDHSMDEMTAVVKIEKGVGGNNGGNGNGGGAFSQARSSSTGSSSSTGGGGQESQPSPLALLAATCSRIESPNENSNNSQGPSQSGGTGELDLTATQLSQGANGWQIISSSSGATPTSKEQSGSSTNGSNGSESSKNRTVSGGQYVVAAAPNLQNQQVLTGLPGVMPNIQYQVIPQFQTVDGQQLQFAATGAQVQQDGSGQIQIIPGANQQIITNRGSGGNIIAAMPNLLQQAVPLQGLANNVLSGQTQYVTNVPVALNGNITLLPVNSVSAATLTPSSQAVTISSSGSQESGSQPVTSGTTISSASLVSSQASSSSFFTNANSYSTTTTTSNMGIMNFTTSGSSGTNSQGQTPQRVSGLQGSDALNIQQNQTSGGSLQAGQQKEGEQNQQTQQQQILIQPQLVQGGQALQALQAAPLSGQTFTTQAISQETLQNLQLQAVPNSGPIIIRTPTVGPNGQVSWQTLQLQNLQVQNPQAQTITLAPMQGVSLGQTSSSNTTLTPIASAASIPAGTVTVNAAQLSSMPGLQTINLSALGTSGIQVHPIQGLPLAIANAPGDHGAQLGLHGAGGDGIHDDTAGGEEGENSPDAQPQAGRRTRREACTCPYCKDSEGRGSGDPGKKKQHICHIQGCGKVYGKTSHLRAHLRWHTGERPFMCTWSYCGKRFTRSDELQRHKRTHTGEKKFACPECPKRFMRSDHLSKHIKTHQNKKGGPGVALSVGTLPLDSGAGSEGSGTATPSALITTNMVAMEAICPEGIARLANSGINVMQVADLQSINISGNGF
In short: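 Measures mRNA induction of an Sp1-linked reporter in HepG2 cells 24 h post-dosing. Multiplexed reporters read by RT-PCR and capillary electrophoresis; DMSO serves as negative control and baseline.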

[6] = ATG_SREBP_CIS: Attagene CIS-FACTORIAL HepG2 Assay for human Sterol Regulatory Element Binding (SREBP) (AID 2282962); conditions: HepG2 Attagene cis-factorial SREBP reporter, mRNA; actives raise or lower the signal
In short: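 Twenty-four hours after chemical dosing of transfected HepG2 cultures, reporter RNA was converted to cDNA, amplified, end-labelled with 6-FAM and resolved by capillary electrophoresis. Responses were fitted relative to DMSO.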

[7] = target: Signal transducer and activator of transcription 3 (Homo sapiens) (UniProt P40763); assay: ATG_STAT3_CIS: Attagene CIS-FACTORIAL HepG2 Assay for human Signal Transducer and Activator of Transcription 3 (STAT3) (AID 2282963); conditions: HepG2, Attagene cis-factorial STAT3 reporter transcription; actives raise or lower the signal
Signal transducer and activator of transcription 3 (Homo sapiens), sequence (P40763 whole entry, looked up): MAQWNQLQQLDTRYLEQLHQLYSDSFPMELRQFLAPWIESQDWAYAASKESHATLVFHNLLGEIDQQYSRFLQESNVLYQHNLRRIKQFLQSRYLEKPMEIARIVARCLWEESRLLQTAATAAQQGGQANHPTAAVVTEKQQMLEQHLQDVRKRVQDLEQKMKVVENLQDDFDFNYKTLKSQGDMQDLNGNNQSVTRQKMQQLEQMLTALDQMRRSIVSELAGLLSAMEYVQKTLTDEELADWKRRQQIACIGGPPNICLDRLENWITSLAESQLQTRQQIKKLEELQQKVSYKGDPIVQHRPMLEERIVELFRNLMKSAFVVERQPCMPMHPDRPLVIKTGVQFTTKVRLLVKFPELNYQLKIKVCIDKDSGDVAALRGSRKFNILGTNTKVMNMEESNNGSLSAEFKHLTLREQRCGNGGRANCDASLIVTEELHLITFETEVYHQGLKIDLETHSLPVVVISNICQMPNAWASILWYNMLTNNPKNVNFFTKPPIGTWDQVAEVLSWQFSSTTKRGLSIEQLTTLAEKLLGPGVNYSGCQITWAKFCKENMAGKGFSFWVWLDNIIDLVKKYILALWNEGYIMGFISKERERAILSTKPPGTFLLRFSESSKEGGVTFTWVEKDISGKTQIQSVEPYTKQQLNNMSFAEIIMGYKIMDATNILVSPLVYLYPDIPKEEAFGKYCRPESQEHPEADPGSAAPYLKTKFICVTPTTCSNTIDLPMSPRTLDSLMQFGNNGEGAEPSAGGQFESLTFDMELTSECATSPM
In short: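 After a 24 h compound incubation, total RNA from MRTU-transfected HepG2 cells was converted to cDNA and reporter sequences PCR-amplified, labelled and profiled by capillary electrophoresis. Gain and loss of signal were referenced to DMSO.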

[8] = ATG_TCF_b_cat_CIS: Attagene CIS-FACTORIAL HepG2 Assay for human T-Cell-Factor with beta-catenin (TCF/b-cat) (AID 2282965); conditions: HepG2 TCF/beta-catenin cis-reporter transcription, actives raise or lower the signal
In short: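 Endogenous transcription factor activity is captured through cis-promoter reporter constructs transiently introduced into human HepG2 liver cells. Induced reporter mRNA is measured after 24 h and fitted bidirectionally relative to DMSO.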

[9] = ATG_TAL_CIS: Attagene CIS-FACTORIAL HepG2 Assay for human TAL Basal Promoter (AID 2282966); conditions: HepG2 Attagene cis-factorial TAL promoter reporter; actives raise or lower the signal;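 note: background control endpoint measuring basal TAL promoter reporter mRNA not a specific factor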
In short: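 Steps: transfect HepG2 with multiple reporter transcription units; dose 24 h; isolate RNA, reverse-transcribe, PCR-amplify, label with 6-FAM, digest with HpaI; resolve by capillary electrophoresis. Bidirectional fitting against DMSO baseline.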

[10] = ATG_TGFb_CIS: Attagene CIS-FACTORIAL HepG2 Assay for human Transforming Growth Factor (TGF) (AID 2282967); conditions: HepG2 Attagene CIS TGFb reporter, mRNA transcription; actives raise or lower the signal
In short: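 HepG2 cells transiently transfected with cis-promoter-driven multiple reporter units measure endogenous TF activity; reporter mRNA quantified at 24 h by RT-PCR, FAM labeling, HpaI digestion and capillary electrophoresis. Bidirectional fit vs DMSO.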

[11] = ATG_VDRE_CIS: Attagene CIS-FACTORIAL HepG2 Assay for human Vitamin D Receptor Element (VDRE) (AID 2282968); conditions: HepG2 VDRE cis-reporter transcription, actives raise or lower the signal
In short: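 In transiently transfected HepG2 liver cells, gain or loss of reporter mRNA after 24 h exposure is scored relative to DMSO, using fluorescence detection by capillary electrophoresis of RT-PCR products.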

[12] = target: Nuclear receptor subfamily 1 group I member 3 (Homo sapiens) (UniProt Q14994); assay: ATG_CAR_TRANS: Attagene TRANS-FACTORIAL HepG2 Assay for human Constitutive Androstane Receptor (CAR) (AID 2282969; active = hit-call score of the fitted dose curve at least 0.9, where 1 is the maximum;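 note: activators raise reporter mRNA above DMSO so AC50 marks induction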); conditions: HepG2 Attagene TRANS-FACTORIAL CAR reporter
Nuclear receptor subfamily 1 group I member 3 (Homo sapiens), sequence (Q14994 whole entry, looked up, the tested form may be a part): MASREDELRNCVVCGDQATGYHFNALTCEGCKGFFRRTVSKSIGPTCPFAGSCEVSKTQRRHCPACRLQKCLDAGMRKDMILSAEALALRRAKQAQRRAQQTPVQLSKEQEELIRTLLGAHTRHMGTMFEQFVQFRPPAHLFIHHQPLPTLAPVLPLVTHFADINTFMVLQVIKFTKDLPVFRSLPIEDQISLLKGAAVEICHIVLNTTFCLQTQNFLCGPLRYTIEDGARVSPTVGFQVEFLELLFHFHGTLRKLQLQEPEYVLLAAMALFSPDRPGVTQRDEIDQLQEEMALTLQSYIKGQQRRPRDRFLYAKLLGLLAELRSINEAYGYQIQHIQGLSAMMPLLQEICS
In short: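 Readout is reporter mRNA induction, quantified by fluorescent primer extension and capillary electrophoresis after RT-PCR. Cells were HepG2 transiently carrying chimeric NR-Gal4 constructs with GAL4-UAS reporters, treated for 24 h; activity scored upward from DMSO.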

[13] = target: Estrogen receptor (Homo sapiens) (UniProt P03372); assay: ATG_ERa_TRANS: Attagene TRANS-FACTORIAL HepG2 Assay for human Estrogen Receptor alpha (ERa) (AID 2282970; active = hit-call score of the fitted dose curve at least 0.9, where 1 is the maximum); conditions: HepG2 Attagene TRANS ERa GAL4 reporter, mRNA
Estrogen receptor (Homo sapiens), sequence (P03372 whole entry, looked up, the tested form may be a part): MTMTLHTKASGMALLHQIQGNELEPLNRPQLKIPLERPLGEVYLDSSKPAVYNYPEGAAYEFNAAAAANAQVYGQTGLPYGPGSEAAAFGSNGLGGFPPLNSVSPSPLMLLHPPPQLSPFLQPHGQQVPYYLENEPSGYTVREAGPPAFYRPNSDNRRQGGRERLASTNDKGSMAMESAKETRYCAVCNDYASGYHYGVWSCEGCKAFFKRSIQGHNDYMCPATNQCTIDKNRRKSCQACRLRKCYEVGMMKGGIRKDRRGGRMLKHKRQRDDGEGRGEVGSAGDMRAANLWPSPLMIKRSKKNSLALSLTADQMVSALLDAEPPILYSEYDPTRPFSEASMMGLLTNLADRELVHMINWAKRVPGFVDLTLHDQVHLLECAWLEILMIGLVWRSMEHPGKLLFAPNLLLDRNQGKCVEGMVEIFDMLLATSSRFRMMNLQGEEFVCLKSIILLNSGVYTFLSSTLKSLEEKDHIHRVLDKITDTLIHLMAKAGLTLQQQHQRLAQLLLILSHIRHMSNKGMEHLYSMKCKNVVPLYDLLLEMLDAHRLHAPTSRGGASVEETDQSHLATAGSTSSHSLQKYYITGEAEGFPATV
In short: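 Multiplexed cell-based reporter format in HepG2: chimeric ERa-Gal4 protein drives GAL4-UAS reporter transcription. Fluorescent reporter mRNA quantified by capillary electrophoresis 24 hours after dosing; endpoint fitted as signal gain against DMSO.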

[14] = target: X-box-binding protein 1 (Homo sapiens) (UniProt P17861); assay: ATG_Xbp1_CIS: Attagene CIS-FACTORIAL HepG2 Assay for human X-box Binding Protein 1 (XBP1) (AID 2282972); conditions: HepG2 XBP1 cis-element reporter, Attagene multiplex; actives raise or lower the signal
X-box-binding protein 1 (Homo sapiens), sequence (P17861 whole entry, looked up): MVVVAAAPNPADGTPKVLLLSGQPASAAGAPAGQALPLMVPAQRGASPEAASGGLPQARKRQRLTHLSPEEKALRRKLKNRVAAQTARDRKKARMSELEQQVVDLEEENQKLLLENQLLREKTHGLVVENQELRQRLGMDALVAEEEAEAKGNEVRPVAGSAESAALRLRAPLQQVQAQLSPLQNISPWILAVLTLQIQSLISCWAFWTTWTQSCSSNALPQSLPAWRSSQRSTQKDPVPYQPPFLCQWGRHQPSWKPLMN
In short: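 After a 24-hour chemical exposure of HepG2 cells carrying cis-regulated reporters, reporter mRNA levels are assessed. Quantification uses RT-PCR, 6-FAM labelling and capillary electrophoresis. Gain- or loss-of-signal is fitted against DMSO.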

[15] = ATG_GAL4_TRANS: Attagene TRANS-FACTORIAL HepG2 Assay for GAL4 (Internal Marker) (AID 2282976; active = hit-call score of the fitted dose curve at least 0.9, where 1 is the maximum); conditions: HepG2 Attagene TRANS GAL4 internal marker reporter
In short: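 Liver HepG2 line bearing multiplexed GAL4-UAS reporter constructs; 24 h chemical treatment. Transcripts were quantified as fluorescent fragments on capillary electrophoresis after RT-PCR and HpaI cut, with activity fitted upward from DMSO.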

[16] = ATG_TA_CIS: Attagene CIS-FACTORIAL HepG2 Assay for human TA Basal Promoter (AID 2282964); conditions: HepG2 Attagene CIS-factorial TA basal promoter reporter; actives raise or lower the signal
In short: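 HepG2 cells transiently transfected with multiple reporter units under cis promoter elements, reporting endogenous transcription factor activity; this endpoint tracks the TA basal promoter as background control. Reporter mRNA after 24 h dosing measured by RT-PCR/capillary electrophoresis; bidirectional fits versus DMSO.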

[17] = ATG_RORE_CIS: Attagene CIS-FACTORIAL HepG2 Assay for human RAR-related Orphan Receptor Element (RORE) (AID 2282959); conditions: HepG2 Attagene cis-factorial RORE reporter, mRNA; actives raise or lower the signal
In short: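 Multiplexed reporter assay measuring mRNA induction from a cis promoter element in transiently transfected HepG2 cells after 24 h treatment. Detection via RT-PCR and capillary electrophoresis fluorescence; DMSO serves as baseline.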

[18] = ATG_M_19_TRANS: Attagene TRANS-FACTORIAL HepG2 Assay for M19 Transcription Factor (Internal Marker) (AID 2282974; active = hit-call score of the fitted dose curve at least 0.9, where 1 is the maximum); conditions: HepG2 Attagene TRANS-FACTORIAL M19 internal marker reporter
In short: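 After transfection of HepG2 with GAL4-UAS-driven reporter constructs, cells are dosed for 24 h. Total RNA is reverse-transcribed, reporter sequences PCR-amplified and labelled, then HpaI-digested and sized by capillary electrophoresis.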

[19] = target: Steroid hormone receptor ERR1 (Homo sapiens) (UniProt P11474); assay: ATG_ERRa_TRANS: Attagene TRANS-FACTORIAL HepG2 Assay for human Estrogen-Related Receptor alpha (ERRa) (AID 2282971; active = hit-call score of the fitted dose curve at least 0.9, where 1 is the maximum); conditions: HepG2 Attagene TRANS reporter, ERRa transactivation
Steroid hormone receptor ERR1 (Homo sapiens), sequence (P11474 whole entry, looked up, the tested form may be a part): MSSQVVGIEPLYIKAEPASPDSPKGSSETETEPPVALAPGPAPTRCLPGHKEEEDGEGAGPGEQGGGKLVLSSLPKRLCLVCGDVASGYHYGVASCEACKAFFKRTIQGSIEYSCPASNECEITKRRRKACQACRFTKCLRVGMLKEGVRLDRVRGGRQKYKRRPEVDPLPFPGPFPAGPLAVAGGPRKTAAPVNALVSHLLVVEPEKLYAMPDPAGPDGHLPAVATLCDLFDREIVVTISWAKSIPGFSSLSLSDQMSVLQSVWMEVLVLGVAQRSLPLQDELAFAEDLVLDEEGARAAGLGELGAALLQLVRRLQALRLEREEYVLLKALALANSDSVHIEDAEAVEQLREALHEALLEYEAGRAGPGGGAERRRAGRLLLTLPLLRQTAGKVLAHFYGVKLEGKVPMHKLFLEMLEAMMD
In short: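 Signal gain relative to DMSO for an ERRa-Gal4 chimeric receptor, read as reporter mRNA by RT-PCR/capillary electrophoresis. Human HepG2 liver cells, transient multiplex reporter transfection, 24 h chemical exposure.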

[20] = target: Estrogen-related receptor gamma (Homo sapiens) (UniProt P62508); assay: ATG_ERRg_TRANS: Attagene TRANS-FACTORIAL HepG2 Assay for human Estrogen-Related Receptor gamma (ERRg) (AID 2282977; active = hit-call score of the fitted dose curve at least 0.9, where 1 is the maximum;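 note: hits increase reporter signal over DMSO so potencies reflect activators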); conditions: HepG2 Attagene TRANS reporter, ERRg transactivation
Estrogen-related receptor gamma (Homo sapiens), sequence (P62508 whole entry, looked up, the tested form may be a part): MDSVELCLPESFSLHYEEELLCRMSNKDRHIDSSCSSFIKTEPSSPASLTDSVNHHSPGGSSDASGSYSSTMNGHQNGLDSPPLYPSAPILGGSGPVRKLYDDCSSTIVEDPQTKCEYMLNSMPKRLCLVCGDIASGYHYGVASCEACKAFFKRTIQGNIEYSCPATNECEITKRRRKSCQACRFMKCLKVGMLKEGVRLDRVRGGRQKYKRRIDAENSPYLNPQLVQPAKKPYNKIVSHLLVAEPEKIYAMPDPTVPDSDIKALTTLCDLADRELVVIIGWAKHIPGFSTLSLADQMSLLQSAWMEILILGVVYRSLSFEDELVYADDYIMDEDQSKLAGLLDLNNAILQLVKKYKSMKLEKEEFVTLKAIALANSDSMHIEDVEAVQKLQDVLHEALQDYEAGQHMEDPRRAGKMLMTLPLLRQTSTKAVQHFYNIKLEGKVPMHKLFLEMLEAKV
In short: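 Transient HepG2 transfectants, 24 h compound exposure, GAL4-UAS reporter mRNA by RT-PCR/6-FAM labelling/capillary electrophoresis; positive direction vs DMSO.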

Measured: AC50

Cc1ccc2c(c1)C(=O)c1ccccc1C2=O
active: [2] 6.22 µM | [13] 12.4 µM
not listed: [16] | [17] | [18] | [19] | [20]
inactive: all other assays above

CCN(CC#N)c1cccc(C)c1
active: [2] 45.3 µM
not listed: [15] | [17] | [18] | [19] | [20]
inactive: all other assays above

O=[N+]([O-])c1ccc(CO)cc1
active: [2] 5.54 µM
not listed: [4] | [12] | [16] | [18] | [19] | [20]
inactive: all other assays above

CCCCCc1ccc(Cl)cc1
active: [3] 25.9 µM | [5] 177 µM
not listed: [12] | [17] | [19] | [20]
inactive: all other assays above

CCOc1ccc(N)c([N+](=O)[O-])c1
not listed: [13] | [15] | [17] | [18] | [19] | [20]
inactive: all other assays above

NC(=O)C1CO1 (stereo unspecified)
not listed: [4] | [12] | [13] | [15] | [19] | [20]
inactive: all other assays above

Cn1c(=O)[nH]c2ncn(C)c2c1=O
not listed: [7] | [12] | [17] | [18] | [19] | [20]
inactive: all other assays above

CCCCC(CC)COC(=O)c1ccccc1O (stereo unspecified)
active: [2] 15.3 µM | [13] 50 µM
not listed: [3] | [15] | [18]
inactive: all other assays above

CCCCC/C=C\C/C=C\CCCCCCCC(=O)OC
active: [1] 73.3 µM | [2] 5.54 µM | [16] 100 µM
inactive: [3] | [4] | [5] | [6] | [7] | [9] | [10] | [12] | [14]

Source: PubChem BioAssay (EPA / NIEHS)
